# Experimental data as given in PubChem BioAssay (EPA / NIEHS).
# Results filed as inconclusive are left out. The source made the active and inactive calls. The calls were made as follows, unless noted: active = hit-call score of the fitted dose curve at least 0.9, where 1 is the maximum; inactive = score below 0.9.
# Columns and labels:
# [1] = read-out: Monocyte Chemoattractant Protein-1 (MCP1), CCL2 (gene 6347); assay: BSK_LPS_MCP1: BioMAP Diversity Plus: LPS Assay for Monocyte Chemoattractant Protein-1 (MCP1) Biomarker Activity (AID 2283081); conditions: primary human HUVEC with PBMC; actives raise or lower the signal;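 as to AC50: secreted MCP-1 protein quantified by ELISA in culture supernatant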
# Procedure, shortened: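 ELISA read-out of MCP-1 after 24 h chemical dosing of a human umbilical vein endothelial cell/peripheral blood mononuclear cell co-culture stimulated with LPS. Gain or loss of signal fitted relative to DMSO controls.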
# [2] = BSK_LPS_PGE2: BioMAP Diversity Plus: LPS Assay for Prostaglandin E2 (PGE2) Biomarker Activity (AID 2283082); conditions: primary human HUVEC with PBMC; actives raise or lower the signal;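 as to AC50: secreted prostaglandin E2 measured by ELISA in LPS-stimulated co-culture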
# Procedure, shortened: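 PGE2 release measured by ELISA in an LPS-activated co-culture of human umbilical vein endothelial cells and peripheral blood mononuclear cells, read at 24 h post-dosing. DMSO served as baseline for bidirectional curve fitting.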
# [3] = read-out: Tissue Factor, F3 (gene 2152); assay: BSK_LPS_TissueFactor: BioMAP Diversity Plus: LPS Assay for Tissue Factor Biomarker Activity (AID 2283084); conditions: primary human HUVEC with PBMC; actives raise or lower the signal
# Procedure, shortened: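 HUVEC/PBMC co-culture, LPS-activated; CD142 ELISA read 24 h post-dose; bidirectional curve fit vs DMSO negative control.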
# [4] = read-out: Tumor necrosis factor (Homo sapiens) (UniProt P01375); assay: BSK_LPS_TNFa: BioMAP Diversity Plus: LPS Assay for Tumour Necrosis Factor alpha (TNFa) Biomarker Activity (AID 2283085); conditions: primary human HUVEC with PBMC; actives raise or lower the signal
# Procedure, shortened: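 TNFa was quantified by ELISA in LPS-activated co-cultures of human endothelial cells and PBMC, 24 h post-dosing. Both increases and decreases versus DMSO were fitted.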
# [5] = read-out: Vascular cell adhesion molecule 1 (VCAM1), VCAM1 (gene 7412); assay: BSK_LPS_VCAM1: BioMAP Diversity Plus: LPS Assay for Vascular cell adhesion molecule 1 (VCAM1) Biomarker Activity (AID 2283086); conditions: primary human HUVEC with PBMC; actives raise or lower the signal
# Procedure, shortened: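 VCAM-1 quantified by ELISA in an LPS-activated co-culture of human endothelial cells and peripheral blood mononuclear cells, read 24 h post-treatment. Fitted in both directions versus DMSO; parallel SRB staining flags overt cytotoxicity.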
# CD40, CD40 (gene 958) = assay: BSK_SAg_CD40: BioMAP Diversity Plus: SAg Assay for CD40 Biomarker Activity (AID 2283088); conditions: primary human HUVEC with PBMC; actives raise or lower the signal
# Procedure, shortened: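 HUVEC/PBMC co-culture, 24 h post-dose; CD40 by ELISA, fluorescence intensity; bidirectional fit vs DMSO negative control.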
# CD69, CD69 (gene 969) = assay: BSK_SAg_CD69: BioMAP Diversity Plus: SAg Assay for CD69 Biomarker Activity (AID 2283089); conditions: primary human HUVEC with PBMC; actives raise or lower the signal;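 as to AC50: cell surface CD69 protein quantified by ELISA with fluorescence detection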
# Procedure, shortened: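 Values derive from bidirectional fitting relative to DMSO vehicle. Cells: umbilical vein endothelium plus peripheral blood mononuclear cells, treated 24 h before fluorescent ELISA for CD69.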
# [6] = read-out: Monocyte Chemoattractant Protein-1 (MCP1), CCL2 (gene 6347); assay: BSK_SAg_MCP1: BioMAP Diversity Plus: SAg Assay for Monocyte Chemoattractant Protein-1 (MCP1) Biomarker Activity (AID 2283090); conditions: primary human HUVEC with PBMC; actives raise or lower the signal
# Procedure, shortened: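 Values derive from bidirectional fitting of ELISA-measured MCP1 against DMSO controls. Readings were taken 24 h after dosing human vascular endothelial cells co-cultured with peripheral blood mononuclear cells under superantigen stimulation.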
# [7] = read-out: E-selectin (Homo sapiens) (UniProt P16581); assay: BSK_SAg_Eselectin: BioMAP Diversity Plus: SAg Assay for Eselectin Biomarker Activity (AID 2283091); conditions: primary human HUVEC with PBMC; actives raise or lower the signal
# Procedure, shortened: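 E-selectin ELISA readout at 24 h post-dosing in human umbilical vein endothelial cell/PBMC co-culture; gain or loss of signal fitted relative to DMSO baseline.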
# [8] = read-out: Monokine induced gamma interferon (MIG), CXCL9 (gene 4283); assay: BSK_SAg_MIG: BioMAP Diversity Plus: SAg Assay for Monokine induced gamma interferon (MIG) Biomarker Activity (AID 2283092); conditions: primary human HUVEC with PBMC; actives raise or lower the signal
# Procedure, shortened: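 Values reflect bidirectional fitting of ELISA-measured MIG against DMSO vehicle, taken 24 h after dosing of a co-culture of human umbilical vein endothelial cells and peripheral blood mononuclear cells.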
# [9] = read-out: Interleukin-8 (IL8), CXCL8 (gene 3576); assay: BSK_SAg_IL8: BioMAP Diversity Plus: SAg Assay for Interleukin-8 (IL8) Biomarker Activity (AID 2283094); conditions: primary human HUVEC with PBMC; actives raise or lower the signal
# Procedure, shortened: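 ELISA readout of IL-8 from a superantigen-activated endothelial/PBMC primary human co-culture, taken 24 h post-dosing and fitted in both directions against DMSO; parallel SRB total-protein staining flags overt cytotoxicity.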
# [10] = BSK_SAg_Proliferation: Cell Proliferation Assessment in the BioMAP Diversity Plus: SAg Assay (AID 2283095); conditions: primary human HUVEC with PBMC;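 also: relative cell number as total protein by SRB absorbance in sub-confluent culture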
# Procedure, shortened: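 Relative cell number in the endothelial cell/PBMC co-culture was quantified at 96 h by SRB staining (0.1% SRB, 10% TCA fixation, read at 560 nm). Curves were fitted in both directions relative to DMSO baseline.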
# [11] = BSK_SAg_SRB: Viability Assessment in the BioMAP Diversity Plus: SAg Assay (AID 2283096); conditions: primary human HUVEC with PBMC;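 also: cells read one day after compound addition; hits may be either gain or loss of signal compared with DMSO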
# Procedure, shortened: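 This overt-cytotoxicity endpoint quantifies protein in human endothelial/PBMC co-cultures at 24 h using SRB absorbance (560 nm) after trichloroacetic acid fixation. Values reflect signal change from the DMSO negative control, fitted bidirectionally.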
# [12] = target: Cytochrome P450 3A4 (Homo sapiens) (UniProt P08684); assay: NVS_ADME_hCYP3A4: NovaScreen (NVS) CYP450-related Enzyme Activity (ADME) Assay for human CYP3A4 (AID 2283110; active = hit-call score of the fitted dose curve at least 0.9, where 1 is the maximum)
# Sequence of Cytochrome P450 3A4 (Homo sapiens) (P08684 whole entry, looked up): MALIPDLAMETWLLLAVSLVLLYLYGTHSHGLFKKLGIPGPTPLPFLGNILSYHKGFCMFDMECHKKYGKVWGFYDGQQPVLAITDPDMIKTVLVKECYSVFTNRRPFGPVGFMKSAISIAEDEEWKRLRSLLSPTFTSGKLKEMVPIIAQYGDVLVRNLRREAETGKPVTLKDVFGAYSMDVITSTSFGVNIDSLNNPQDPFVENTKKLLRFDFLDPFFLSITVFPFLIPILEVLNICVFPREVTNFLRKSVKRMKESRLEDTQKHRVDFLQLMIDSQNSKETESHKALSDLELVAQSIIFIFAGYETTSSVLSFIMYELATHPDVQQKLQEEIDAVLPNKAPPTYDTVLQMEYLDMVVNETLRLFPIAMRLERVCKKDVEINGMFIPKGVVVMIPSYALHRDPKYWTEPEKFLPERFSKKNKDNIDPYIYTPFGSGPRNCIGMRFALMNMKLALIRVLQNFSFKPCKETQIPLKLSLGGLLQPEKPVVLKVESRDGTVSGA
# Procedure, shortened: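 Activity is derived from decreased fluorescence intensity relative to acetonitrile, measured 0.33 hour after dosing insect-cell-expressed CYP3A4 in a cell-free format. Screening used 10 uM in duplicate before concentration-response follow-up.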
# [13] = target: human CYP19A1, CYP19A1 (gene 1588) (UniProt P11511); assay: NVS_ADME_hCYP19A1: NovaScreen (NVS) CYP450-related Enzyme Activity (ADME) Assay for human CYP19A1 (AID 2283098; active = hit-call score of the fitted dose curve at least 0.9, where 1 is the maximum)
# Sequence of human CYP19A1, CYP19A1 (gene 1588) (P11511 whole entry, looked up): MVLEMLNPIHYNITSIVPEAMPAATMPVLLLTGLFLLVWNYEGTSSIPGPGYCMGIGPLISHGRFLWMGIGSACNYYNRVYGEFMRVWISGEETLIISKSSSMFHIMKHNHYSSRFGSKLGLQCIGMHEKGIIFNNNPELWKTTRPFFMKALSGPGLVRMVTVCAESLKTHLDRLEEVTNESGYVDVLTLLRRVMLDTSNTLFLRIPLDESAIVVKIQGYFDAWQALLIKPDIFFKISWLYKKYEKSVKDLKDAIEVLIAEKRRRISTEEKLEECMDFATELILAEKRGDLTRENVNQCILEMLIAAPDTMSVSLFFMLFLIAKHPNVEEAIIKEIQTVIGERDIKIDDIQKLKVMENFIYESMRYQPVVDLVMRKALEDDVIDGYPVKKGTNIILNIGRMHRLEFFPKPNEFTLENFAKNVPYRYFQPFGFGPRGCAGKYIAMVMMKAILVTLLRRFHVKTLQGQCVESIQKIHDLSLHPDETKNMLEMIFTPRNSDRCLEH
# Procedure, shortened: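 Compounds were first screened at 10 uM in duplicate against purified enzyme, with a fluorogenic substrate and fluorescence intensity detection after 0.5 h. Inhibition appears as reduced signal against acetonitrile control.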
# Sequence of Tumor necrosis factor (Homo sapiens) (P01375 whole entry, looked up): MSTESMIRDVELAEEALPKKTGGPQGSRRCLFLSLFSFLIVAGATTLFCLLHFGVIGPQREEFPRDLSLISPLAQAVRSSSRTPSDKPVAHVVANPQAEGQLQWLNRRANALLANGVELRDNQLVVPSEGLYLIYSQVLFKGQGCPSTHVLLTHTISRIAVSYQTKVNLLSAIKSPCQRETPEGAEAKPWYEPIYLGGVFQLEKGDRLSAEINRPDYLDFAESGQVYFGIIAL
# Sequence of E-selectin (Homo sapiens) (P16581 whole entry, looked up): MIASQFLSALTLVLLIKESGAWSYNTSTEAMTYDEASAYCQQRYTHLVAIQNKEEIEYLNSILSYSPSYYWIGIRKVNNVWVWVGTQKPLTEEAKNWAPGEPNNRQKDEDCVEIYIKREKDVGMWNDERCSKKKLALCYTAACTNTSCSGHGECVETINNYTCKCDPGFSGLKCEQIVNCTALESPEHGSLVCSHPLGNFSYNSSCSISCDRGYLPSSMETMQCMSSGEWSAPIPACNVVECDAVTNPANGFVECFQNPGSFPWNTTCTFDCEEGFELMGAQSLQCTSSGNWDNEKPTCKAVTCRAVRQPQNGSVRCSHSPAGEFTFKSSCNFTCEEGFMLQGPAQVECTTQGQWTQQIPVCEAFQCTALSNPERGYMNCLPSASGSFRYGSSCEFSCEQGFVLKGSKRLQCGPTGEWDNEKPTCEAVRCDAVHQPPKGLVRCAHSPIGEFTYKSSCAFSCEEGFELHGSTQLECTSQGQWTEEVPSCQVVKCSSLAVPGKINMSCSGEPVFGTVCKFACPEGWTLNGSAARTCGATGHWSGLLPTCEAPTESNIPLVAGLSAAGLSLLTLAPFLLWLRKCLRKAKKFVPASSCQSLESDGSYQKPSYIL
smiles,measurement,setting,value
COC(=O)c1ccc(C)cc1,outcome,[1],inactive
same,outcome,[2],inactive
same,outcome,[3],inactive
same,outcome,[4],inactive
same,outcome,[5],inactive
same,outcome,"CD40, CD40 (gene 958)",inactive
same,outcome,"CD69, CD69 (gene 969)",inactive
same,outcome,[6],inactive
same,outcome,[7],inactive
same,outcome,[8],inactive
same,outcome,[9],inactive
same,outcome,[10],inactive
same,outcome,[11],inactive
CC1(C)[C@H]2CC[C@]1(C)[C@H](O)C2,outcome,[12],inactive
CC1CCC(C(C)CS)CC1S (stereo not drawn),AC50,[1],33.5 µM (active)
same,outcome,[2],inactive
same,AC50,[3],30.9 µM (active)
same,outcome,[4],inactive
same,AC50,[5],34.8 µM (active)
same,AC50,"CD40, CD40 (gene 958)",31.6 µM (active)
same,AC50,"CD69, CD69 (gene 969)",30.8 µM (active)
same,AC50,[6],32.6 µM (active)
same,AC50,[7],30.8 µM (active)
same,AC50,[8],34.6 µM (active)
same,AC50,[9],20 µM (active)
same,outcome,[10],inactive
same,AC50,[11],30.7 µM (active)
CCCCCCCCCCCCCOS(=O)(=O)O,outcome,[13],inactive
CC(C)c1ccc(C(C)C)cc1,outcome,[1],inactive
same,outcome,[2],inactive
same,outcome,[3],inactive
same,outcome,[4],inactive
same,outcome,[5],inactive
same,outcome,"CD40, CD40 (gene 958)",inactive
same,outcome,"CD69, CD69 (gene 969)",inactive
same,outcome,[6],inactive
same,outcome,[7],inactive
same,outcome,[8],inactive
same,outcome,[9],inactive
same,outcome,[10],inactive
same,outcome,[11],inactive
CCC(=O)OCc1ccccc1,outcome,[1],inactive
same,outcome,[2],inactive
same,outcome,[3],inactive
same,outcome,[4],inactive
same,outcome,[5],inactive
same,outcome,"CD40, CD40 (gene 958)",inactive
same,outcome,"CD69, CD69 (gene 969)",inactive
same,outcome,[6],inactive
same,outcome,[7],inactive
same,outcome,[8],inactive
same,outcome,[9],inactive
same,outcome,[10],inactive
same,outcome,[11],inactive
Cc1cc(C2(c3cc(C)c(O)cc3C)OS(=O)(=O)c3ccccc32)c(C)cc1O,outcome,[1],inactive
same,outcome,[2],inactive
same,outcome,[3],inactive
same,outcome,[4],inactive
same,outcome,[5],inactive
same,outcome,"CD40, CD40 (gene 958)",inactive
same,outcome,"CD69, CD69 (gene 969)",inactive
same,outcome,[6],inactive
same,outcome,[7],inactive
same,outcome,[8],inactive
same,outcome,[9],inactive
same,outcome,[10],inactive
same,outcome,[11],inactive
OC1OC[C@@H](O)[C@H](O)[C@H]1O (stereo partly drawn),outcome,[1],inactive
same,outcome,[2],inactive
same,outcome,[3],inactive
same,outcome,[4],inactive
same,outcome,[5],inactive
same,outcome,"CD40, CD40 (gene 958)",inactive
same,outcome,"CD69, CD69 (gene 969)",inactive
same,outcome,[6],inactive
same,outcome,[7],inactive
same,outcome,[8],inactive
same,outcome,[9],inactive
same,outcome,[10],inactive
same,outcome,[11],inactive
C#C[C@]1(O)CC[C@H]2[C@@H]3CCC4=Cc5oncc5C[C@]4(C)[C@H]3CC[C@@]21C,outcome,[1],inactive
same,AC50,[2],3.97 µM (active)
same,outcome,[3],inactive
same,outcome,[4],inactive
same,outcome,[5],inactive
same,outcome,"CD40, CD40 (gene 958)",inactive
same,outcome,"CD69, CD69 (gene 969)",inactive
same,outcome,[6],inactive
same,outcome,[7],inactive
same,outcome,[8],inactive
same,outcome,[9],inactive
same,outcome,[10],inactive
same,outcome,[11],inactive
